Assay results as given in PubChem BioAssay (Tox21).
Results filed as inconclusive are left out. The source made the active and inactive calls. Unless noted, calls follow the shape of the dose curve; as a rule, active = well fitted curve in the direction sought with a large enough effect in the repeat runs; inconclusive = weak or mixed curves; inactive = no such curve, though single readings can be large; an effect the other way counts as inactive or inconclusive.

Columns and labels:
[1] = A CellTox Green Cytotoxicity Assay to monitor cytotoxicity in HEK293 cells - 32 hour (AID 1224881); also: nearly all actives have a fitted effect of over 40% in size; also: potency is read from the fitted curve at half-maximal effect
Outline: (§1)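 Real-time, in one plate: 600 HEK293 cells/well with dead-cell DNA dye, pinned compound after 5 h, 37 C incubation over 40 h; viable cells give no appreciable fluorescence.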

[2] = A CellTox Green Cytotoxicity Assay to monitor cytotoxicity in HepG2 cells - 0 hour (AID 1224882); also: nearly all actives have a fitted effect of over 35% in size; also: potency is read from the fitted curve at half-maximal effect
Outline: (§2)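 Cytotoxicity was tracked as dead-cell DNA fluorescence in HepG2 cells treated with test compounds at 37 C; each time-point value comes from one kinetic series spanning 0, 8, 16, 24, 32 and 40 h.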

[3] = A CellTox Green Cytotoxicity Assay to monitor cytotoxicity in HEK293 cells - 8 hour (AID 1224884); also: nearly all actives have a fitted effect of over 35% in size; also: potency is read from the fitted curve at half-maximal effect
Outline: as §1

[4] = qHTS RealTime-Glo MT Cell Viability Assay in HepG2 cells - 16 hour (AID 1224885); also: nearly all actives have a fitted effect of over 50% in size
Outline: (§3)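 HepG2 suspension premixed with RealTime-Glo reagents is plated at 600 cells per well and left 5 h at 37 C/5% CO2. Compounds in DMSO then go in, and bioluminescence reflecting viable cell number is recorded over 40 h.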

[5] = A CellTox Green Cytotoxicity Assay to monitor cytotoxicity in HEK293 cells - 16 hour (AID 1224888); also: nearly all actives have a fitted effect of over 35% in size; also: potency is read from the fitted curve at half-maximal effect
Outline: as §1

[6] = qHTS RealTime-Glo MT Cell Viability Assay in HepG2 cells - 0 hour (AID 1224889); also: nearly all actives have a fitted effect of over 50% in size; also: potency is read from the fitted curve at half-maximal effect
Outline: as §3

[7] = A CellTox Green Cytotoxicity Assay to monitor cytotoxicity in HepG2 cells - 8 hour (AID 1224890); also: nearly all actives have a fitted effect of over 45% in size; also: potency is read from the fitted curve at half-maximal effect
Outline: as §2

[8] = qHTS assay to identify small molecule antagonists of the estrogen receptor alpha (ER-alpha) signaling pathway using the BG1 cell line in the presence of 0.1 nM 17-beta-estradiol - cell viability counter screen (AID 1259241); also: nearly all actives have a fitted effect of over 40% in size
Outline: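 Estradiol-stimulated (0.1 nM) VM7Luc4E2 cells exposed to compounds 22 hr; viability measured by fluorescence of cleaved CellTiter-Fluor substrate after 30 min.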

[9] = qHTS assay to identify small molecule antagonists of the androgen receptor (AR) signaling pathway using the MDA cell line in the presence of 0.5 nM R1881 - cell viability counter screen (AID 1259242); also: nearly all actives have a fitted effect of over 45% in size
Outline: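 Cells seeded at 3,000/well and allowed 5 hr at 37C, 0% CO2 before compound transfer and R1881 (0.5 nM final) addition; 16 hr later, live-cell protease fluorescence indicated cytotoxicity.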

[10] = molecular target: Estrogen receptor (Homo sapiens) (UniProt P03372); assay: qHTS assay to identify small molecule antagonists of the estrogen receptor alpha (ER-alpha) signaling pathway using the BG1 cell line in the presence of 0.1 nM 17-beta-estradiol (AID 1259244); also: nearly all actives have a fitted effect of over 50% in size
Sequence of Estrogen receptor (Homo sapiens) (P03372 whole entry, looked up): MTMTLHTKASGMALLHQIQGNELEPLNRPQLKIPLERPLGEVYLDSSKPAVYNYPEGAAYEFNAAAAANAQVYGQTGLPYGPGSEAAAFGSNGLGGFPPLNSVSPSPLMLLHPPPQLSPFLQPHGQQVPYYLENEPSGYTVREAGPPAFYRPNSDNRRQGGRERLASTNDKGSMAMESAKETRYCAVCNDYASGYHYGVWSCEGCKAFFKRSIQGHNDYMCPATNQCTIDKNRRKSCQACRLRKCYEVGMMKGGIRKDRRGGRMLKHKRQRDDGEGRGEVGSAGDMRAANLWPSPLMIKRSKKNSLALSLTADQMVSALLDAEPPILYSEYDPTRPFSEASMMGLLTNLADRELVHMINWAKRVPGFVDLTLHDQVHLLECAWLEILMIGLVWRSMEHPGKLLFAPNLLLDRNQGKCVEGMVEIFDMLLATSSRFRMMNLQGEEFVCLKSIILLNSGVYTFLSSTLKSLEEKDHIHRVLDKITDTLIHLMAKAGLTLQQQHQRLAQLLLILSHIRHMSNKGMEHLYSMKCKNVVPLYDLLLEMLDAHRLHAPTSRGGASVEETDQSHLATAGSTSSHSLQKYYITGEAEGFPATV
Outline: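 Luciferase signal from VM7Luc4E2 ERE-reporter cells, co-dosed with test compound and 0.1 nM final 17beta-estradiol for 22 h, read with ONE-Glo.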

[11] = qHTS assay to identify small molecule HDAC inhibitors (AID 1259364);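 also: wild-type HCT-116 cells with endogenous class I/II HDAC activity; top concentration of the series differs between compounds; nearly all actives have a fitted effect of over 45% in size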
Outline: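 HCT-116 wt cells, 1,500/well, overnight attach. Compounds (DMSO) 2 h, 37 °C. HDAC-Glo I/II, 30 min RT. Luminescence.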

[12] = qHTS assay to identify small molecule HDAC inhibitors - cell viability counter screen (AID 1259365); also: series mostly up to about 92 µM; nearly all actives have a fitted effect of over 50% in size
Outline: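 After overnight seeding at 1,500 cells per well, wild-type HCT-116 cultures took up compounds in DMSO for 2hr at 37 C. Viable cell content came from luminescence with CellTiter-Glo.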

[13] = qHTS assay to identify small molecule agonists of the sonic hedgehog signaling (Shh) pathway - cell viability counter screen (AID 1259366); also: nearly all actives have a fitted effect of over 50% in size
Outline: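 Same-well cytotoxicity read. Gli1-Luc reporter 3T3 cells; compounds 24hr, 37C/5% CO2; CellTiter-Fluor fluorescence.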

[14] = qHTS assay to identify small molecule antagonists of the sonic hedgehog signaling (Shh) pathway - cell viability counter screen (AID 1259367); also: nearly all actives have a fitted effect of over 55% in size
Outline: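 Cytotoxicity was assessed in parallel with Shh reporter activity by measuring live-cell protease fluorescence (CellTiter-Fluor) in NIH/3T3 cells stably carrying Gli1-Luc, treated with compound under conditioned medium stimulation for 23 hr plus 1 hr reagent incubation.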

[15] = qHTS assay to identify small molecule agonists of the sonic hedgehog signaling (Shh) pathway (AID 1259368; calls by dose curve;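 also: NIH/3T3-derived 3T3Gli1-Luc cells carrying a stable Gli1-driven firefly luciferase reporter; series mostly up to about 92 µM; nearly all actives have a fitted effect of over 15% in size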)
Outline: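 Following a 24 hr incubation with DMSO-dissolved compounds at 37 C, 5% CO2, Gli1-Luc NIH/3T3-derived cells received luciferase reagent for 30 min at room temperature prior to luminescence measurement.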

[16] = qHTS RealTime-Glo MT Cell Viability Assay in HEK293 cells - 24 hour (AID 1224886)
Outline: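 Reads taken at 0, 8, 16, 24, 32 and 40 h from the same wells. HEK293 cells (600/well) carried RealTime-Glo reagents from seeding, with compound added after a 5 h settle at 37 C.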

[17] = qHTS RealTime-Glo MT Cell Viability Assay in HEK293 cells - 8 hour (AID 1224887)
Outline: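 Kinetic, non-lysing viability readout. Seed HEK293 (600/well) with reagent, incubate 5 h at 37 C/5% CO2, pin 23 nL compound in DMSO, incubate at 37 C, read luminescence at 0, 8, 16, 24, 32, 40 h.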

[18] = qHTS assay to identify small molecule phospholipidosis (PLD) inducers (AID 1259344; active = well fitted curve in the direction sought with a large enough effect; an effect the other way counts as inactive or inconclusive)
Outline: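 Cells (HepG2, 900 per well) attach for 4 h, receive LipidTOX Red and compound together, incubate 24 h at 37 C, are fixed 30 min with paraformaldehyde/Hoechst, then imaged at one site per well.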

[19] = molecular target: Androgen receptor (Homo sapiens) (UniProt P10275); assay: qHTS assay to identify small molecule antagonists of the androgen receptor (AR) signaling pathway using the MDA cell line in the presence of 0.5 nM R1881 (AID 1259243); also: nearly all actives have a fitted effect of over 50% in size
Sequence of Androgen receptor (Homo sapiens) (P10275 whole entry, looked up): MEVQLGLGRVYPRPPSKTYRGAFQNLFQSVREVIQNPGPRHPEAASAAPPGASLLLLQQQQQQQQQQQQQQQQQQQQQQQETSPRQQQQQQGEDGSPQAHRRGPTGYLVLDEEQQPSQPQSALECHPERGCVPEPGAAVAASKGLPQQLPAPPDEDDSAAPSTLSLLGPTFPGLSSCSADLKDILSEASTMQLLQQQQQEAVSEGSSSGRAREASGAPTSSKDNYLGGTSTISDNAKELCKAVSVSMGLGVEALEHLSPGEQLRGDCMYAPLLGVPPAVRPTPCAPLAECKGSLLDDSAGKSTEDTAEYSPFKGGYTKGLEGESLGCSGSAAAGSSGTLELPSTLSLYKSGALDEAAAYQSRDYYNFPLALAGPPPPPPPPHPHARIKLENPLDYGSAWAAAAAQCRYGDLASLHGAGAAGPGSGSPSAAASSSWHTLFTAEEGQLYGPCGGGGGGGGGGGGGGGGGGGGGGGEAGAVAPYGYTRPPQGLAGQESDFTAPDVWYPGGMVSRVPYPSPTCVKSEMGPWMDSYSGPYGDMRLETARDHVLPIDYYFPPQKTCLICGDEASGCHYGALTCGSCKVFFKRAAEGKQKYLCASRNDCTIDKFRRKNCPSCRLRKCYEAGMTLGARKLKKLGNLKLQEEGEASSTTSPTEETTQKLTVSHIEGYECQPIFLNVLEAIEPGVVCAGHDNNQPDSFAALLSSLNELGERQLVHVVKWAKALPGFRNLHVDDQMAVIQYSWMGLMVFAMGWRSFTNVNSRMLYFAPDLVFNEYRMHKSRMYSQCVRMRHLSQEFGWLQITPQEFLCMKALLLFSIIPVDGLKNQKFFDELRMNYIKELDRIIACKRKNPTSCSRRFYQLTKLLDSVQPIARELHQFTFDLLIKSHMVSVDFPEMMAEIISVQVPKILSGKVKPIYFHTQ
Outline: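 Luminescence from an AR/GR-responsive MMTV-luciferase construct in MDA-kb2 breast carcinoma cells, read 30 min after ONE-Glo, following 16 hr co-treatment with compounds and 0.5 nM R1881.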
% is scaled to controls: 0 for no effect and ±100 for the full control effect.

CC(C)Cc1ccc(C(C)C(=O)OCc2ccccn2)cc1 (configuration not stated)
inactive: Potency [1] | Potency [2] | Potency [3] | Potency [4] | Potency [5] | Potency [6] | Potency [7] | Potency [8] | Potency [9] | Potency [10] | Potency [11] | Potency [12] | Potency [13] | Potency [14] | outcome [15]

N=c1ccn2c(n1)O[C@H]1[C@H](O)[C@@H](CO)O[C@H]12
inactive: Potency [1] | Potency [2] | Potency [3] | Potency [4] | Potency [16] | Potency [17] | Potency [5] | Potency [6] | Potency [7] | Potency [8] | Potency [9] | Potency [10] | Potency [18] | Potency [11] | Potency [12] | Potency [13] | Potency [14] | outcome [15]

CC(CSC(=O)c1ccccc1)C(=O)N1C[C@@H](Sc2ccccc2)C[C@H]1C(=O)O (some centres not stated)
inactive: cytotoxicity increase [1] 1.09% [at 15.8 µM] | cytotoxicity [2] 5.13% [at 15.8 µM] | cytotoxicity increase [3] 0.0018% [at 15.8 µM] | activity change, negative = cytotoxic [4] 2.9% [at 15.8 µM] | activity change, negative = cytotoxicity [16] -5.81% [at 15.8 µM] | activity change, negative = cytotoxicity [17] -4.84% [at 15.8 µM] | activity change [5] -0.144% [at 15.8 µM, stronger effect = higher value] | activity change, negative = cytotoxicity [6] -0.48% [at 15.8 µM] | activity change, negative = cytotoxicity [8] 3.73% [at 19 µM] | viability change, negative = cytotoxic [9] 5.22% [at 19 µM] | Potency [18] | activity change, negative = inhibition [11] 3.83% [at 19 µM] | activity change, negative = cytotoxicity [12] -1.25% [at 19 µM] | viability change, negative = cytotoxic [13] -5.51% [at 19 µM] | viability change, negative = cytotoxic [14] 1.29% [at 19 µM]

CCN(CC)CCNC(=O)c1cc(Br)c(N)cc1OC
inactive: Potency [1] | Potency [2] | Potency [3] | Potency [4] | Potency [16] | Potency [17] | Potency [5] | Potency [6] | Potency [7] | Potency [8] | Potency [9] | Potency [10] | Potency [18] | Potency [11] | Potency [12] | Potency [13] | Potency [14] | outcome [15]

CCCCC(=O)OCC(=O)[C@H]1[C@H](C)C[C@H]2[C@@H]3C[C@H](F)C4=CC(=O)C=C[C@]4(C)[C@@]3(F)[C@@H](O)C[C@@]21C
active: Potency [6] 0.952 µM
inactive: Potency [1] | Potency [2] | Potency [3] | Potency [4] | Potency [17] | Potency [5] | Potency [7] | Potency [9] | Potency [10] | PLD induction [18] -1.62% [at 7.66 µM] | Potency [11] | Potency [12] | Potency [13] | Potency [14] | outcome [15]

O=C(Nc1ccc(S(=O)(=O)N2CCOCC2)cc1)c1cc(Cl)ccc1NS(=O)(=O)c1ccc(Cl)s1
active: Potency [1] 23.9 µM | Potency [2] 21.3 µM | Potency [3] 23.9 µM | Potency [5] 23.9 µM | Potency [6] 9.52 µM | Potency [7] 26.8 µM
inactive: Potency [16] | Potency [17] | Potency [8] | Potency [9] | Potency [10] | Potency [18] | Potency [11] | Potency [12] | Potency [13] | Potency [14] | outcome [15]

CCCCCCCCCCCCCCCCOS(=O)(=O)O
active: Potency [1] 21.3 µM | Potency [3] 23.9 µM | Potency [5] 21.3 µM
inactive: Potency [2] | Potency [16] | Potency [9] | Potency [19] | Potency [10] | Potency [11] | Potency [12] | Potency [13] | Potency [14] | outcome [15]
